This is one part of the list. No count for the full screen is at hand.
B1: HC2352 (peptide)
chain: CAEVECHRPSAGNASASA
B2: HC2427 (peptide)
chain: CAFREVPCHRAGNASASA
B3: HC387 (peptide)
chain: CAPERLASCRAGNASASA
B4: HC2017 (peptide)
chain: CAVSCCSMSYAGNASASA
B5: FS-434 (peptide)
chain: CAGSHRRQRRAGNASASA
B6: FS-45 (peptide)
chain: CAKRSRDARRAGNASASA
B7: NG1 (peptide)
chain: CASSNQLQRRAGNASASA
B8: FS-743 (peptide)
chain: CAAISRRQRRAGNASASA
B9: HC1581 (peptide)
chain: CAARMILMTHAGNASASA
B10: HC931 (peptide)
chain: CAAYMNTPGLAGNASASA
B11: HC1719 (peptide)
chain: CAMEPCSQHLAGNASASA
B12: EK1 (peptide)
chain: CAGDDDDKAGAGNASASA
B13: FS-3250 (peptide)
chain: CARGQRSVKAAGNASASA
B14: FS-1951 (peptide)
chain: CARGKRSAGPAGNASASA
B15: FS-3188 (peptide)
chain: CARGKRLDGPAGNASASA
B16: FS-2932 (peptide)
chain: CARGIRPVGRAGNASASA
B17: FS-2934 (peptide)
chain: CARGKRFSQSAGNASASA
B18: FS-83 (peptide)
chain: CARGSRFSKSAGNASASA
B19: FS-2333 (peptide)
chain: CARGKRSCHAAGNASASA
B20: FS-2672 (peptide)
chain: CARGKRSPKSAGNASASA
B21: HC2472 (peptide)
chain: CAETPCSAHLAGNASASA
B22: HC526 (peptide)
chain: CAVCSCLWMMAGNASASA
B23: FS-2423 (peptide)
chain: CARKKKTEGTAGNASASA
B24: FS-2145 (peptide)
chain: CARHRRGQETAGNASASA
B25: FS-2943 (peptide)
chain: CARHRRALDTAGNASASA
B26: FS-1717 (peptide)
chain: CARHRRSLRLAGNASASA
B27: FS-2556 (peptide)
chain: CARHRRYKALAGNASASA
B28: FS-3256 (peptide)
chain: CARHRRLLSIAGNASASA
B29: FS-2492 (peptide)
chain: CARHRRVNGTAGNASASA
B30: FS-2946 (peptide)
chain: CARHRRMLTPAGNASASA
B31: FS-2560 (peptide)
chain: CARKKKLVSTAGNASASA
B32: FS-2155 (peptide)
chain: CARKKRNGLTAGNASASA
B33: FS-2146 (peptide)
chain: CARHRRRGSPAGNASASA
B34: HC1700 (peptide)
chain: CAMCECSQHLAGNASASA
B35: HC1596 (peptide)
chain: CACYSIEPLDAGNASASA
B36: HC243 (peptide)
chain: CAATGNLPGCAGNASASA
B37: FS-2435 (peptide)
chain: CARNQRIVQLAGNASASA
B38: FS-2691 (peptide)
chain: CARKKRALDAAGNASASA
B39: FS-2561 (peptide)
chain: CARKKRALDTAGNASASA
B40: HC563 (peptide)
chain: CAQRAYALDTAGNASASA
B41: HC1162 (peptide)
chain: CALPGIPFVSAGNASASA
B42: FS-1219 (peptide)
chain: CAKKQRSRRNAGNASASA
B43: FS-621 (peptide)
chain: CAQASRTRRNAGNASASA
B44: FS-512 (peptide)
chain: CATYQRHYRNAGNASASA

Molecular target: furin, P09958
Sequence (P09958 whole entry): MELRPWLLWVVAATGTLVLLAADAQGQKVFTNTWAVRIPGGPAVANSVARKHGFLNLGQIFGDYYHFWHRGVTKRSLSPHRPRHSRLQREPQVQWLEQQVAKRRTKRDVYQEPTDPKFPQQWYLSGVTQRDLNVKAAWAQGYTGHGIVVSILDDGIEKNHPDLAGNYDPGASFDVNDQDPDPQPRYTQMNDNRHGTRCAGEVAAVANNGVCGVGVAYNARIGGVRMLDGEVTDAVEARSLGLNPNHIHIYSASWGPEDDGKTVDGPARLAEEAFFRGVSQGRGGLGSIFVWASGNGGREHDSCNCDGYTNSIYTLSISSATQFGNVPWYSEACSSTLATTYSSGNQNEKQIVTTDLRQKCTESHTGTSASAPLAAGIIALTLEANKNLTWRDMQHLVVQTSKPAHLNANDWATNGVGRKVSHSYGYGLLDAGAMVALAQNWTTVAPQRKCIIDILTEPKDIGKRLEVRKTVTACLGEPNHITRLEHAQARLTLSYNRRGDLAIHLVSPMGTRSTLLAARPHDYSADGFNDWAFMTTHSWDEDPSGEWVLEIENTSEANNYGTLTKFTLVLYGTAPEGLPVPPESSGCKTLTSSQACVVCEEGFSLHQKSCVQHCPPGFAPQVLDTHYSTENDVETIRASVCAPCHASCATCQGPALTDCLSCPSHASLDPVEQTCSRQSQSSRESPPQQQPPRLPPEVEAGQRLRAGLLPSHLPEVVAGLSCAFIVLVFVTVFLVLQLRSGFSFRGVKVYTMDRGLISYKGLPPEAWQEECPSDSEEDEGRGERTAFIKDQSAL
Assay: furin cleavage Z-score vs untreated control; higher = more cleavage, active = 3.5 or more, inactive = 1 or less, 8 variable residues between constant flanks
Outline: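 Purified furin digested bead-held 8-mer peptide–cDNA fusions at 1:10 enzyme:substrate in 0.01 ml of 50 mM HEPES pH 7.5 with CaCl2 and NaCl for 7.5, 15 or 30 min. The cleavage Z-score compares sequencing counts of released DNA with furin-free reactions on a log scale, with lowess adjustment and median absolute deviation scaling.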

| Sequence | furin cleavage Z-score (7.5 min) | furin cleavage Z-score (15 min) | furin cleavage Z-score (30 min) |
| --- | --- | --- | --- |
| B1 | 1.1 | 0.203 (inactive) | 0.236 (inactive) |
| B2 | 0.22 (inactive) | 0.297 (inactive) | 0.623 (inactive) |
| B3 | -0.263 (inactive) | 0.599 (inactive) | 1.53 |
| B4 | 0.592 (inactive) | -0.576 (inactive) | 1.57 |
| B5 | 9.09 (active) | 10.6 (active) | 8.98 (active) |
| B6 | 1.61 | -0.052 (inactive) | 2.16 |
| B7 | 0.397 (inactive) | 2.01 | -0.568 (inactive) |
| B8 | 6.03 (active) | 8.53 (active) | 7.79 (active) |
| B9 | -0.255 (inactive) | -1.76 (inactive) | -1.15 (inactive) |
| B10 | -0.513 (inactive) | -1.08 (inactive) | 0.157 (inactive) |
| B11 | 2.46 | 0.794 (inactive) | 2.77 |
| B12 | -2.21 (inactive) | -1.96 (inactive) | 0.274 (inactive) |
| B13 | 0.885 (inactive) | -0.415 (inactive) | 1.5 |
| B14 | 11.6 (active) | 13.8 (active) | 9.13 (active) |
| B15 | 0.0707 (inactive) | 0.484 (inactive) | -0.699 (inactive) |
| B16 | -0.929 (inactive) | -0.4 (inactive) | 0.111 (inactive) |
| B17 | 0.749 (inactive) | 2.29 | 2 |
| B18 | -0.0204 (inactive) | -0.301 (inactive) | 0.871 (inactive) |
| B19 | 5.25 (active) | 5.05 (active) | 5.61 (active) |
| B20 | 11.3 (active) | 11 (active) | 9.78 (active) |
| B21 | -0.0785 (inactive) | -0.846 (inactive) | -1.94 (inactive) |
| B22 | -0.293 (inactive) | -0.986 (inactive) | -0.164 (inactive) |

| Sequence | furin cleavage Z-score (7.5 min) | furin cleavage Z-score (15 min) | furin cleavage Z-score (30 min) |
| --- | --- | --- | --- |
| B23 | -1.18 (inactive) | 0.416 (inactive) | 0.176 (inactive) |
| B24 | 0.466 (inactive) | 0.563 (inactive) | 2.26 |
| B25 | 5.7 (active) | 5.62 (active) | 5.06 (active) |
| B26 | 6.94 (active) | 6.95 (active) | 9.37 (active) |
| B27 | -0.784 (inactive) | -0.33 (inactive) | 3.08 |
| B28 | -0.899 (inactive) | -0.261 (inactive) | -0.784 (inactive) |
| B29 | 0.115 (inactive) | -0.477 (inactive) | -0.55 (inactive) |
| B30 | 5.72 (active) | 9.34 (active) | 8.35 (active) |
| B31 | -1.01 (inactive) | -1.81 (inactive) | -1.46 (inactive) |
| B32 | 5.12 (active) | 6.11 (active) | 6.82 (active) |
| B33 | 0.761 (inactive) | 1.81 | 1.39 |
| B34 | 0.0737 (inactive) | 0.814 (inactive) | -2.77 (inactive) |
| B35 | -0.277 (inactive) | -1.75 (inactive) | -0.48 (inactive) |
| B36 | -1.92 (inactive) | -0.777 (inactive) | -0.233 (inactive) |
| B37 | -2.13 (inactive) | 0.536 (inactive) | 0.203 (inactive) |
| B38 | 9.58 (active) | 11.5 (active) | 8.67 (active) |
| B39 | 9.66 (active) | 11.1 (active) | 10.8 (active) |
| B40 | -1.1 (inactive) | -1.23 (inactive) | -0.561 (inactive) |
| B41 | -1.14 (inactive) | 0.0847 (inactive) | -1.27 (inactive) |
| B42 | 9.72 (active) | 9.45 (active) | 8.79 (active) |
| B43 | 11.3 (active) | 14.2 (active) | 10.1 (active) |
| B44 | 1.23 | 0.916 (inactive) | 2.99 |

From the supplement of paper PMC3545927
